# This is a sample that favours compounds with a hit; in the whole collection about 8% have one here.
# KB-V1 MDR tox = kills drug-selected multidrug resistant KB-V1 cells; KB-V1 MDR cells viability, CellTiter-Glo, 72 h; Potency, µM (series often up to 46.1 µM), most hits filed as cytotoxic; actives 3.4% (n = 400,000); AID 1347076; note: % is set by controls: 0 for no effect and ±100 for the full control effect; nearly all actives have a fitted effect of over 60% in size
#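 KB-V1 cells (P-gp-expressing MDR subline of KB-3-1) in phenol-red-free DMEM with 10% FBS were exposed to library compounds over a concentration series for 72 h at 37 degrees C. Viability read by CellTiter-Glo luminescence; concentration-effect curves fitted after normalization.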
# HT1080-NT tox = kills 2HG-producing HT-1080-NT fibrosarcoma cells | HT-1080-NT fibrosarcoma viability, CellTiter-Glo ATP luminescence, 48 h | Potency, µM (series often up to 46.1 µM), for the others: at the highest dose activity, negative = less viability, hits mostly cytotoxic | actives 1.6% (n = 360,000) | AID 686970;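 note: NT is the 2HG producing partner of a matched IDH1 knockdown line; 0% = DMSO-treated cells and -100% = media-only wells without cells; nearly all actives have a fitted effect of over 55% in size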
#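 Read-out is CellTiter-Glo luminescence after 10 minutes at room temperature, following 48 hours' compound treatment of HT-1080-NT cells (750 cells/well, RPMI, 5% FBS, 37 degrees C).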
# MCF10A rerep = inducers of DNA re-replication in MCF 10A breast cells; MCF 10A DNA re-replication, Hoechst nuclear intensity, 48 h; Potency, µM (top dose mostly 46.1 µM), for the others: top-dose activity, positive = re-replication, usual class: activators; actives 2.9% (n = 350,000); AID 624296; note: % of control where 0% means no effect; nearly all actives have a fitted effect of over 50% in size
# SW480 rerep = induces DNA re-replication in SW480 colon adenocarcinoma cells. SW480 DNA re-replication, Hoechst DNA content imaging, 48 h. Potency, µM (titrated, usually from 46.1 µM), for inactives: at the highest dose re-replication activation, usual class: activators. actives 1.8% (n = 340,000); note: % of control where 0% means no effect; nearly all actives have a fitted effect of over 55% in size
#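 250 cells/well; 23 nL cpd via pin tool; 48 hr, 37 C, 5% CO2; Hoechst 40 min; imager read of total nuclear intensity, ex 405/em 500-530 nm.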
# KB-3-1 tox = kills parental KB-3-1 adenocarcinoma cells; KB-3-1 viability, CellTiter-Glo ATP luminescence, 72 h; Potency, µM (highest dose often 46.1 µM), most hits filed as cytotoxic; actives 1.4% (n = 400,000); note: % is set by controls: 0 for no effect and ±100 for the full control effect; nearly all actives have a fitted effect of over 60% in size
#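 Parental KB-3-1 adenocarcinoma cells in phenol-red-free DMEM with 10% FBS were pin-treated with compounds at several concentrations, incubated 72 h at 37 °C, and viability read by CellTiter-Glo luminescence; concentration-effect curves were fitted after normalization.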
# HT1080 IDH1KD tx = HT-1080 IDH1 knockdown cell toxicity (counter line) | Potency, µM (highest dose often 46.1 µM), inactives show at the highest dose activity, negative = toxicity, usual class: cytotoxic | HT-1080 IDH1 knockdown viability, ATP luminescence, 48 h | AID 686971 | actives 2% (n = 360,000);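 note: 0% = DMSO wells and -100% = cell-free medium wells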
#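 % activity derives from luminescence (CellTiter-Glo), normalised to DMSO and no-cell wells. HT-1080-IDH1KD cells, 750/well, had 48 h compound exposure at 37 °C.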
# * = called active by the depositor; i = inactive; u = inconclusive; x = not tested or not shown; ! = not confirmed by another sample; [ ] = another dose, or the depositor's remark. Calls come from the whole dose curve; as a rule, active = well fitted curve in the direction sought with a large enough effect; inconclusive = small, poorly fitted or top-dose-only effect, or another doubt; inactive = no such curve, though single readings can be large; an effect the other way counts as inactive or inconclusive. Potency is the fitted concentration of half-maximal effect.
SMILES,KB-V1 MDR tox,HT1080-NT tox,MCF10A rerep,SW480 rerep,KB-3-1 tox,HT1080 IDH1KD tx
O=C1CSC2(C(=O)N(Cc3ccccc3F)c3ccccc32)N1c1cccc(C(F)(F)F)c1 (centres undefined),8.2µM*,x,x,x,18µM*,x
COc1ccc(C2C(Oc3ccccc3)C(=O)N2c2ccc(C)c(C)c2)cc1OC (centres undefined),i,-4%,12%,-3%[9.22 µM],i,-3%
COc1cc(OC)c(Nc2nc3ccccc3c3nncn23)cc1Cl,i,x,x,x,i,x
COc1ccc(C2=C(N3CCN(c4cccc(C)c4)C(C)C3)c3ccccc3C2=O)cc1 (centres undefined),u,x,x,x,i,x
CC1=NN(c2ccc(Cl)cc2)C(=O)C1C(c1ccccc1O)c1c(C)[nH]n(-c2ccc(Cl)cc2)c1=O (centres undefined),u,23µM*,u,0%,i,u
O=C(NC1CC1)c1ccc(S(=O)(=O)NCC2CCCCC2)cc1,i,3%,5.8µM*,0%,i,10%[9.24 µM]
CNc1cc(C)c(C#N)c2nc3ccccc3n12,i,-4%,27%,u,i,-18%
COc1ccccc1N1CCN(CCCCN2C(=O)C3CCCN3C2=O)CC1 (centres undefined),i,0%,4%,-4%,i,24%
Cc1ccc(-c2nnc(SCC(=O)NC(C)(C)C)nc2-c2ccc(C)cc2)cc1,i,x,x,x,i,x
N#Cc1cnc2cc(-c3ccccc3)nn2c1N,2.6µM*,u,13%,-19%,u,u
O=C(/C(=C\c1ccccc1)c1nc2ccccc2[nH]1)c1ccc(Cl)cc1,u,3.7µM*,4.1µM*,u,u,3.3µM*
COc1ccc(-c2cc(C(F)(F)F)n3nc(C(=O)Nc4cc(C(F)(F)F)ccc4Cl)cc3n2)cc1OC,i,x,x,x,i,x
N=c1c(C(=O)NC2CCCCC2)cc2c(=O)n3ccccc3nc2n1CC1CCCO1 (centres undefined),i,10%,u,18µM*,i,4%
CCOc1ccc(CCNC(=O)c2cn(CC)c3ccc(S(=O)(=O)N4CCCCCC4)cc3c2=O)cc1OCC,i,x,x,x,i,x
Fc1ccccc1-c1nc(N2CCN(c3cccc(Cl)c3)CC2)c2ccccc2n1,i,x,x,x,u,x
CCOc1ccc(-c2cn3c(n2)sc2cc(C(=O)NCCCc4ccccc4)ccc23)cc1,i,x,x,x,i,x
Cc1c2cnn(-c3ccccc3)c(=O)c2c(C)n1CCCC(=O)Nc1cc(F)ccc1F,i,x,x,x,i,x
COc1cc(/C=N/NC(=O)c2cncc(Br)c2)cc([N+](=O)[O-])c1O,u,16µM*,1%,4.1µM*,u,-4%
Cc1oc(-c2ccc(C(=O)NCc3ccccc3)cc2)nc1CN1CCc2ccccc21,i,x,x,x,i,x
O=C(O)CSCC(=O)NCc1c(Cl)cccc1Oc1ccccc1,i,18%,0%,1%,u,1%
CCOC(=O)C1=C(CN2CC(C)CC(C)C2)NC(=O)NC1c1ccc2c(c1)OCO2 (centres undefined),18µM*,-27%,-14%,u,i,-4%
CCOC(=O)c1c(C)c(C(=O)NCc2ccc3c(c2)OCO3)c(C)n1C,18µM*,-2%,1%,0%,i,-3%
CC#Cc1cc2c(cc1O)CCC1C2CCC2(C)C(O)CCC12 (centres undefined),u,8.2µM*,8.2µM*,9.2µM*,2.6µM*,u
Cc1cc(C)c(C)c(S(=O)(=O)N2CCC(C(=O)N3CCN(c4ccc(F)cc4)CC3)CC2)c1C,i,-7%,15%,23%,i,0%
c1ccc(CNc2ncnc3ccccc23)cc1,8.2µM*!,-18%,7%,0%,u,-22%
SMILES,KB-V1 MDR tox,HT1080-NT tox,MCF10A rerep,SW480 rerep,KB-3-1 tox,HT1080 IDH1KD tx
O=C1NN=C(c2ccccc2)CC1c1ccc(Cl)cc1Cl (centres undefined),i,-2%,u,18µM*,i,-9%
Cc1ccc(S(=O)(=O)c2cc3ccc(O)cc3oc2=O)cc1C,i,-2%,2.3µM*,2.3µM*,i,-4%
Nc1nc2sc3c(c2cc1C(=O)N1CCOCC1)CCCC3,i,1%,17%,2%,i,9%
O=c1c2cnn(-c3ccccc3)c2nc(-c2cccs2)n1-c1ccc(Cl)cc1,i,2%,u,-6%,i,4%
Cc1nc(N)sc1-c1csc(Nc2cccc(O)c2)n1,i,-12%,3%,-7%,i,-19%
CCOC(=O)c1ccc(NC(=O)CC(C)n2nc(C)cc2C)cc1 (centres undefined),i,x,x,x,i,x
COC(=O)c1ccc2c(c1)C(C)(C)C(/C=C/c1ccc(OC)c(OC)c1OC)=[N+]2C,i,12µM*,u,5%[9.22 µM],5.2µM*,12µM*
COc1ccc2c(c1OC)c(=O)n1c3ccc(OC(C)C(=O)NCCCN4CCOCC4)cc3c3ccnc2c31 (centres undefined),i,-2%,5.8µM*,18µM*,i,-11%
Cc1cccc(-n2c(C)nnc2SCC(=O)NC(C)c2ccco2)c1 (centres undefined),i,x,x,x,i,x
Brc1ccc[n+](CCc2ccccc2)c1,i,x,x,x,i,x
c1ccc(CNCCNCc2ccccc2)cc1,x,x,12%,-1%,x,x
N#Cc1ccc(N2Cc3ccccc3C2=NC(=O)c2cccs2)cc1,18µM*,4%,-2%,25%,i,2%
O=C(N/N=C\c1cc(Br)ccc1O)c1ccc(S(=O)(=O)N2CCCCC2)cc1,i,u,-4%,4%,i,2.1µM*
CC(C)c1ccc(S(=O)(=O)c2cn(CC(=O)Nc3ccc(F)cc3)c3ccccc3c2=O)cc1,u,x,x,x,i,x
CCN(CC)CCNC(=O)c1ccc(NC(=O)c2ccc(S(=O)(=O)N3CCCCCC3)cc2)cc1,u,-7%,22%,13%,u,-3%
COc1ccc(-c2cc3nc(-c4ccccc4)cc(N4CCC(O)CC4)n3n2)cc1,u,18µM*,18%,-8%,i,u
COc1ccc2[nH]c(=O)c(CN(C3CCCCC3)C(c3nnnn3Cc3ccco3)C(C)C)cc2c1 (centres undefined),12µM*,-16%,u,13%,u,-24%
C/C=C(\C)NNC(=O)Cc1ccc(OC)cc1,i,x,x,x,i,x
N#Cc1ccc(OCC(O)CN2CCN(c3ncc(C(F)(F)F)cc3Cl)CC2)cc1 (centres undefined),7.3µM*,u,u,25%,15µM*,u

# Compound activity as filed in PubChem BioAssay.
